In the library only some 2.2% were active in any assay of this set; here they are far more common.
Mito fusion act = qHTS Assay for Small Molecule Inhibitors of Mitochondrial Division or Activators of Mitochondrial Fusion. S. cerevisiae fusion-defective mutant growth rescue, CellTiterGlo 48 h. Potency, µM (top dose mostly 46.1 µM), for inactives: at the highest dose growth rescue (activation), hits mostly activators. 320,000 compounds, 0.23% hits. AID 485298, 2010; note: % of control where 0% means no effect; nearly all actives have a fitted effect of over 45% in size
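Luminescent cell viability in 1536-well qHTS format served as the measure of rescued growth in ts fusion-mutant S. cerevisiae cultured on non-fermentable YPEG for 48 hours at 37C.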
aSyn rescue = qHTS of alpha-syn Inhibitors. AID 652106, 2013. Potency, µM (titrated, usually from 46.1 µM), without a hit: at the highest dose growth rescue (activation), usual class: activators. 370,000 compounds, 0.14% hits. Yeast expressing alpha-synuclein, growth rescue, BacTiter-Glo, 24 h; note: % of control where 0% means no effect; nearly all actives have a fitted effect of over 65% in size
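Galactose-induced alpha-syn yeast (OD600=0.02, raffinose-pregrown) + pinned cpd, 24 hr, 30 deg C; growth by BacTiter-Glo luminescence. Growth restoration scores as activation.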
FUS suppressor = qHTS for Suppressors of FUS Proteinopathy: Primary screen using FUS-linked yeast assay | Potency, µM (series often up to 76.6 µM), actives largely listed as activators | AID 1347120, 2019 | S. cerevisiae FUS-expressing, growth rescue, OD600, 24 h | 390,000 compounds, 0.24% hits;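 note: plate controls were DMSO vehicle for no effect and reference control for full effect; nearly all actives have a fitted effect of over 55% in size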
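Steps: raffinose overnight preculture; dilution to OD 0.005 in 2% galactose minimal medium; compound addition (concentration series); 24hr at 30C, 99% humidity; absorbance read at 600 nm.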
TDP43 rescue = qHTS of TDP-43 Inhibitors; 410,000 compounds, 1.8% hits; AID 652104, 2013; Potency, µM (highest dose often 46.1 µM), for the others: at the highest dose growth rescue (activation), most hits filed as activators; TDP-43 expressing yeast growth rescue, BacTiter-Glo, 24 h; note: % of control where 0% means no effect; nearly all actives have a fitted effect of over 50% in size
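Growth rescue of TDP-43-toxic yeast measured as ATP luminescence (BacTiter-Glo). Cells grown to mid-log in raffinose, induced in galactose at OD600=0.02, exposed to compound 24 hr at 30 deg C.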
Abeta yeast res = qHTS for compounds that reverse cellular toxicity of Amyloid beta (A-beta) peptide in yeast: Primary Screen; Potency, µM (top dose mostly 46.1 µM), actives largely listed as activators; 410,000 compounds, 0.063% hits; AID 1347071, 2019; yeast expressing A-beta42, growth rescue, OD600, 48 h; response scale: 0% DMSO, 100% iron-clioquinol control; note: nearly all actives have a fitted effect of over 55% in size
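Yeast growth medium received pinned compounds, then yeast cells expressing toxic A-beta were added; plates incubated at 30 C for 48 hr. Growth read as absorbance at 600 nm, normalized to DMSO and equimolar FeCl3 plus clioquinol controls.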
* hit, by the source's call; ! = a repeat was not active; [ ] = another dose, or the depositor's remark. Calls come from the whole dose curve; as a rule, active = well fitted curve in the direction sought with a large enough effect; inconclusive = small, poorly fitted or top-dose-only effect, or another doubt; inactive = no such curve, though single readings can be large; an effect the other way counts as inactive or inconclusive. Potency is the fitted concentration of half-maximal effect.

Cc1ccc(CNC(=O)c2ccc3oc(=O)n(Cc4ccccc4)c3c2)cc1 was read as FUS suppressor inactive, TDP43 rescue 20% and Abeta yeast res inactive.
For Cc1ccc(Cl)cc1Nc1nc(-c2cccnc2)cs1 the results were Mito fusion act 7%, aSyn rescue 3%, FUS suppressor inactive, TDP43 rescue 13µM* and Abeta yeast res inactive.
Screening CC(C)(C)c1ccc(OCCn2c(CCNC(=O)C3CCCCC3)nc3ccccc32)cc1 returned aSyn rescue -40%.
For CCc1nc2ccc(C(=O)NCCCN3CCCC3=O)cn2c1N(C)CCC(C)C the results were aSyn rescue 0%, FUS suppressor inactive, TDP43 rescue 0% and Abeta yeast res inconclusive.
`Cc1cc(C)c(COc2ccc(/C=N/n3c(C)n[nH]c3=S)cc2)c(C)c1` gave Mito fusion act 3%, aSyn rescue 1%, FUS suppressor inactive, TDP43 rescue 20µM* and Abeta yeast res inconclusive.
For CN(C)c1ccc(/C=N\NC(=S)SCN2C(=O)C3CCC(C)(C2=O)C3(C)C)cc1 (stereo not given) the results were Mito fusion act -2%, aSyn rescue 1%, FUS suppressor inactive, TDP43 rescue 13µM* and Abeta yeast res inconclusive.
`O=C(CCCN1CCC(O)(c2ccc(Cl)cc2)CC1)c1ccc(F)cc1` gave Mito fusion act 12µM*!, aSyn rescue 11%, FUS suppressor inactive, TDP43 rescue inconclusive and Abeta yeast res inactive.
Cc1nc(SCC(=O)NCc2ccc3c(c2)OCO3)c(C#N)c2c1CCCC2 was read as Mito fusion act 25%, aSyn rescue 18µM*, FUS suppressor inactive, TDP43 rescue inconclusive and Abeta yeast res inactive.
`CCN1CCN(C(=O)CS(=O)(=O)Cc2nc(-c3ccccc3C)oc2C)CC1` gave Mito fusion act 3%, aSyn rescue -5%, FUS suppressor inactive, TDP43 rescue -17% and Abeta yeast res inactive.
`Cc1cccc(NC(=O)c2nc(S(C)(=O)=O)ncc2Cl)c1` gave FUS suppressor inactive, TDP43 rescue 20µM* and Abeta yeast res inactive.
For CCC(C)N=Cc1c(NCc2ccco2)nc2c(C)cccn2c1=O (stereo not given) the results were Mito fusion act 19%, aSyn rescue 2%, FUS suppressor inactive, TDP43 rescue 18µM* and Abeta yeast res inactive.
For COC(=O)[C@]12C[C@H](CC(=O)NCc3ccc(OC)c(OC)c3)C(=O)N(Cc3cccc4ccccc34)C1=C[C@H](C1CCCC1)O[C@@H]2C the results were FUS suppressor 13µM*.
Screening Fc1cc(F)cc(-c2c(-c3ccccc3)ncc3ccc(F)cc23)c1 returned Mito fusion act -11%, aSyn rescue -16%, FUS suppressor inactive, TDP43 rescue 35µM* and Abeta yeast res inactive.
Cn1nccc1C(=O)N1CCC(Cc2ccccc2)CC1 was read as Mito fusion act 0%, aSyn rescue 3%, FUS suppressor inactive, TDP43 rescue inconclusive and Abeta yeast res inactive.
For CCOC(=O)C1C(=O)C=C(c2ccc(C)cc2)CC1c1ccccc1 (stereo not given) the results were Mito fusion act -5%, aSyn rescue 2%, FUS suppressor inactive, TDP43 rescue 13%[9.22 µM] and Abeta yeast res inactive.
For Cc1ccc(Cc2nc3ccccc3nc2SCC(=O)N2CCCCC2C)cc1 (stereo not given) the results were FUS suppressor inconclusive, TDP43 rescue 35µM* and Abeta yeast res inactive.
Cc1oc2c(C)c3oc(=O)c(CCC(=O)O)c(C)c3cc2c1-c1ccccc1 was read as Mito fusion act 3.5µM*, aSyn rescue 15%, FUS suppressor inactive, TDP43 rescue 25% and Abeta yeast res inactive.
COc1ccc(NC(=O)Cn2c(SCc3c(F)cccc3Cl)nc3ccncc32)cc1OC was read as FUS suppressor inactive, TDP43 rescue -4% and Abeta yeast res inactive.
For CC(=O)Nc1sc2c(c1-c1nc3ccccc3s1)CNC2 the results were FUS suppressor inactive.
C=CCn1cccc(C(=O)Nc2ccc(Cl)cc2)c1=O was read as Mito fusion act inconclusive, aSyn rescue 2%, FUS suppressor inactive, TDP43 rescue 10µM* and Abeta yeast res inactive.
Cc1ccccc1CSCC(=O)Nc1ccccc1F was read as Mito fusion act -3%, aSyn rescue 0%, FUS suppressor inactive, TDP43 rescue inconclusive and Abeta yeast res inactive.
Cc1cc(Cl)ccc1OCCCC(=O)N1CCN(S(=O)(=O)c2ccccc2)CC1 was read as Mito fusion act inconclusive, aSyn rescue 18%, FUS suppressor inactive, TDP43 rescue 14µM* and Abeta yeast res inactive.
For COc1ccc(OCC(=O)N2CCN(c3nnc(-c4ccc(C)cc4)c4ccccc34)CC2)cc1 the results were Mito fusion act 18%, aSyn rescue 3%, FUS suppressor inactive, TDP43 rescue 22µM* and Abeta yeast res inactive.
Screening C=CCN(C(=O)CSc1nc2ccsc2c(=O)n1Cc1ccc(C(=O)O)cc1)c1ccccc1 returned aSyn rescue 1%, FUS suppressor inconclusive, TDP43 rescue 2% and Abeta yeast res inactive.
`CCCCC(C)Sc1nc2c([nH]1)c(=S)n(C)c(=O)n2C` (stereo not given) gave aSyn rescue 0%, TDP43 rescue inconclusive and Abeta yeast res inactive.
For CC(C)(C)c1cccc(Cn2nnc3ccccc32)c1O the results were Mito fusion act 20µM*, aSyn rescue 1%, FUS suppressor inactive, TDP43 rescue inconclusive and Abeta yeast res inactive.
Screening COc1ccc(C(=O)Nc2cc(OC)c(NC(=O)Nc3ccccc3)cc2OC)cc1 returned aSyn rescue -9%, FUS suppressor inactive, TDP43 rescue -5% and Abeta yeast res inactive.
CCCN1C(=O)/C(=C2\SC(N3CCCCC3)=NC2=O)c2ccccc21 was read as Mito fusion act 16%, aSyn rescue -10%, FUS suppressor inactive, TDP43 rescue -12% and Abeta yeast res inactive.
OC(c1ccccc1)(c1nc(-c2ccc(F)c(Cl)c2)cs1)C(F)(F)F (stereo not given) was read as aSyn rescue -82%, FUS suppressor inactive, TDP43 rescue -93% and Abeta yeast res inactive.
`CC(C)CN(CC(C)C)c1nc(-c2ccc(Cl)cc2)nc2ccccc12` gave aSyn rescue -2%, FUS suppressor inactive, TDP43 rescue 35µM* and Abeta yeast res inactive.

Bioassay records (PubChem BioAssay)
